From PubChem BioAssay AID1220 (Sanford-Burnham Center for Chemical Genomics, 2008)
In all, about 190,000 compounds went through this assay and about 1,300 (0.68%) were called active. Cut-off read from the data, not from the text of the source: active = inhibition above about 50%; inactive = the rest. This excerpt belongs to a sample that is enriched for actives.

target: Mannose-6-phosphate isomerase (Homo sapiens) (UniProt P34949); assay: human PMI inhibitors, high substrate, primary screen, biochemical, fluorescence intensity, high mannose 6-phosphate (AID 1220); settings: recombinant PMI enzyme, coupled fluorescence intensity; at 20 µM; hits give high values
Sequence (P34949 whole entry, looked up): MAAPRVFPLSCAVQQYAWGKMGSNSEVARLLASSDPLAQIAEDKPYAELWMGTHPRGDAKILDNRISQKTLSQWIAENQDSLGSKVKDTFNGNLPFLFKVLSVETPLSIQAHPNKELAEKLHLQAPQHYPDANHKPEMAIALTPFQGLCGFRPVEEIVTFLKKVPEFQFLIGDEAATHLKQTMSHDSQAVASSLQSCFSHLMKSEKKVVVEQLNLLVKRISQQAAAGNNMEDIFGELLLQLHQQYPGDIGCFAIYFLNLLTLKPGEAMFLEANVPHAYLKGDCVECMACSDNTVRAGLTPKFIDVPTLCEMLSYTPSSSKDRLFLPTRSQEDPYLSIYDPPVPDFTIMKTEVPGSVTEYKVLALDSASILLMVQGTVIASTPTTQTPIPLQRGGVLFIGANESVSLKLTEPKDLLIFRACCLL

inhibition, active:
O=C(c1ccccc1)c1c2c(cc3sc4ccccc4[n+]13)-c1cccc3cccc-2c13 51.7%
CC1=CC(=O)C=C(C)C1=NOc1ccc([N+](=O)[O-])cc1 53.2%
Clc1cccc(-c2ccc(C=Nc3ccc(N4CCOCC4)cc3)o2)c1Cl 63.9%
Cc1cccc(N2CCN(C(=S)Nc3ccc4nc(N5CCOCC5)cc(C)c4c3)CC2C)c1 (centres undefined) 51.9%
Cc1c(Cl)c(C(=O)Nc2nc3ccccc3n2CCN2CCCCC2)nn1C 55.1%
CC(C)c1ccc(C2CC(=O)N3CN(Cc4ccco4)CSC3=C2C#N)cc1 (centres undefined) 76%
COc1ccc(O)c(C(c2c(C)[nH][nH]c2=O)c2c(C)[nH][nH]c2=O)c1 56.6%
CN(C)c1ccc(NC(=O)N2CCOCC2)cc1 63.7%
Cc1cc2nn(-c3cccc4ccccc34)nc2cc1N 75.5%
COCCn1c(N)c(C(=O)NCC2CCCO2)c2nc3ccccc3nc21 (centres undefined) 71.5%
CC1=CC(C)(C)Nc2cc(C)c(C)cc21 56.3%
CC(=O)N1C(=O)/C(=C2\SC(=S)N(NC(=O)c3ccc(O)cc3)C2=O)c2ccccc21 56.1%
COCCNCC1C(Oc2ccc(Cl)cc2)C(=O)N1c1ccccc1C (centres undefined) 50.7%
Cc1cccc(NC2=C/C(=N/S(=O)(=O)c3cccs3)c3ccccc3C2=O)c1 56.8%
CCCCN1C(=O)/C(=C/C=C2\SCCN2C)SC1=S 53.5%
O=C(NC(=S)Nc1cccc2ncccc12)c1cccs1 67.1%
COc1cc(/C=C(\C#N)C(=O)NCCc2ccccc2)cc(OC)c1O 57.6%
CCOC(=O)C(C(=O)OCC)c1cc(Br)c2noc3c2c1C(=O)c1ccccc1-3 52.1%

inhibition, inactive:
COc1ccc([N+](=O)[O-])cc1N(CC(=O)NC1CCCC1)S(C)(=O)=O -1.4%
Cc1cccc(OCC(=O)O/N=C(\N)Cc2cccs2)c1 0%
O=C(COC(=O)c1cccs1)NCc1ccco1 -3.4%
CC(=O)c1c(C)oc2c1C(=O)c1ccccc1C2=O -9.9%
COc1ccc(N2CCC(CNC(=S)Nc3cccc(OC)c3)C2)cc1 (centres undefined) 45.4%
COc1cc(C2C(C#N)=C(N)OC3=C2C(=O)CC(C)(C)C3)c([N+](=O)[O-])cc1OC (centres undefined) 49.6%
O=C(O)c1cc(-c2ccc(/C=C3/SC(=S)N(Cc4ccccc4)C3=O)o2)ccc1Cl -34.8%
CCOc1cc(NC(=S)NCC2CCCO2)c(OCC)cc1NC(=O)c1ccccc1C (centres undefined) 5.7%
CCN(CC)c1ccc(C=Nc2ccc(C)cc2C)c(O)c1 36.9%
CCOC(=O)c1ccc(NC(=O)C(C)N2C(=O)c3ccccc3C2=O)cc1 (centres undefined) 5%
CCOC(=O)c1nn(-c2ccccc2)c(C(=O)OCC)c1N 10.9%
Cc1nn(-c2ccccc2)c(Cl)c1C1C(C#N)=C(N)Oc2c1c(C)nn2-c1ccccc1 (centres undefined) 9%
Oc1ccc2ccccc2c1C=Nc1ccc(N2CCOCC2)cc1 29%
O=C(Nc1cccc2ncccc12)c1ccc(-c2ccc(Br)cc2)o1 40.4%
O=C(C[n+]1ccc(-c2cc(C(=O)Nc3cccc(C(F)(F)F)c3)c3ccccc3n2)cc1)c1cccc([N+](=O)[O-])c1 -6.2%
O=C(COc1ccccc1)NCCSCc1ccco1 5.1%
O=c1[nH]c2ccccc2c(O)c1-c1cc2ccccc2oc1=O -2.4%
O=C(c1cccnc1)N1C2C=CC(C2)C1(C(F)(F)F)C(F)(F)F (centres undefined) -7.8%
O=[N+]([O-])c1cccc(C2Nc3cccc4cccc(c34)N2)c1 -12.5%
Cc1c(C(=O)OCC(=O)Nc2ccc3c(c2)OCO3)cccc1[N+](=O)[O-] 16.9%
O=C(NCc1ccccc1)NC1CCCCC1 5.5%
O=C(Cc1ccc(Cl)cc1)NCCS(=O)c1ccc(Cl)cc1 (centres undefined) 8%
OC(COCc1ccc(Cl)cc1)CN1CCN(CC(O)COCc2ccc(Cl)cc2)CC1 (centres undefined) -11.7%
Cc1nc(NC(=O)CSc2nnnn2Cc2ccccc2)sc1C 5.5%
CN(C)S(=O)(=O)c1cc(NC(=O)Cn2ccsc2=N)ccc1Cl -0.6%
N/C(=N\OS(=O)(=O)c1ccccc1)c1ccccn1 -4.5%
O=C(NCCN1CCN(c2ccccc2)CC1)C1(S(=O)(=O)c2ccc(Cl)cc2)CC1 18%
O=C(CN1C(=O)C2C3CCC(C3)C2C1=O)NCc1ccco1 (centres undefined) 6.5%
O=C(Nc1cccc(NC(=O)C2CCCO2)c1)c1ccco1 (centres undefined) 13.7%
CCC(=O)Nc1cccc(C(=O)/C=C/c2ccc(F)cc2)c1 9.5%
NC(=S)Nc1cccc2cc3ccccc3cc12 -9%
O=C(N/N=C/c1ccc(-c2cccc([N+](=O)[O-])c2)o1)[C@H]1C[C@@H]1c1ccccc1 8.6%
Cc1c(Br)c(=O)oc2c(Br)c(O)ccc12 -8.7%
Cc1ccc(OCCC(=O)Nc2ccc(C)c(F)c2)cc1 16.2%
Cc1ccccc1-n1c(=O)cc(N2CCC3(CC2)OCCO3)[nH]c1=O 7%
CS(=O)(=O)c1ccc2nc(N)sc2c1 6.1%
CN(C)c1nc(OCCNC(=O)Nc2ccc(Cl)cc2)nc(N(C)C)n1 1.2%
COc1ccccc1NC(=O)NCC(=O)Nc1c(C)cccc1C -13.9%
O=C(NCCCCCCNC(=O)C1CCCC1)C1CCCC1 -0.9%
C#CCOC(=O)Nc1cccn(Cc2c(Cl)cccc2Cl)c1=O -71%
COc1ccc2c(c1)-c1nc(NC(=O)c3ccco3)sc1CC2 32.9%
Fc1ccc(NCc2cccnc2)cc1 -2%
O=C(NCC(=O)N(c1cccnc1)C(C(=O)NC1CCCC1)c1ccccc1)c1ccco1 (centres undefined) -14.2%
O=c1oc2ccccc2cc1-c1cn2ccccc2n1 -4.7%
O=C(O)C1=C[C@H](c2csc3ccccc23)C[C@H](OCCCCO)O1 -1.5%
Oc1ccc(NCc2ccccc2OCc2ccccc2F)cc1 25%
CCN(CC)c1ccc2c(C)c(Cl)c(=O)oc2c1 -1.9%
CC(C)OP(=O)(c1ccccc1)c1ccccc1 -8.8%
O=C(CCN1C(=O)/C(=C/C=C/c2ccccc2)SC1=S)Nc1cccnc1 1.5%
CCCN(C(=O)CSc1nc2c(cnn2-c2ccccc2)c(=O)[nH]1)C1CCS(=O)(=O)C1 (centres undefined) -13.4%
Cc1c(CNC(=O)c2cnn3c2NC(c2ccc(Br)cc2)CC3C(F)(F)F)cnn1C (centres undefined) 11.4%
Cn1c(CSc2nc3ccccc3s2)nnc1SCC(=O)NCCCN1CCOCC1 -11.8%
Cc1ccc(N(CC(=O)Nc2ccc(F)c(Cl)c2)S(=O)(=O)c2c(C)noc2C)cc1 11.9%
O=C(CSc1nnc2ccccn12)Nc1ccc2c(c1)OCO2 13.7%
Nc1ccc(N2CCCCC2)c(Cl)c1 2.9%
COc1ccc(OC)c(-n2c(-c3cccc(S(=O)(=O)N(C)C)c3)n[nH]c2=S)c1 15.9%
Cc1nn(-c2ccccn2)c2c1C(c1ccccn1)C1=C(CCCC1=O)N2 (centres undefined) 0.2%
CN1CCc2c(sc3c2C(=O)NC(c2ccccc2)N3)C1 (centres undefined) 33%
CC(C)CC(=O)NC(=S)Nc1ccccn1 -9.5%
Cc1ccc(C2NC(=O)NC3=C2CCc2ccccc23)cc1 (centres undefined) 40.5%
Cc1cccc(C=Nc2ccc3c(c2)oc2ccccc23)c1O 30.1%
Cc1cc(S(=O)(=O)n2cnc3ccccc32)c(C)cc1Cl -20.1%
CNC(=O)CSc1nnnn1-c1cc(C)ccc1C 5.1%
O=C(O)c1ccc(COc2ccccc2/C=C2\NC(=O)N(Cc3ccc(F)cc3)C2=O)cc1 -7.9%
COc1ccc(-c2cnc(N)nc2-c2ccc(OC)cc2O)cc1 11.9%
CN(CC#CC1(O)c2ccccc2-c2ccccc21)Cc1ccccc1 0.8%
CCOc1ccc(OCC)c(S(=O)(=O)NNC(=O)c2c(C)nc3ccccn23)c1 -3.5%
Cc1ccc(N(Cc2ccc([N+](=O)[O-])cc2)C(=O)c2ccco2)cc1C 4.7%
COC(=O)COc1ccc(S(=O)(=O)NCc2cccnc2)cc1 4.3%
Clc1ccccc1OCc1nnc(-c2ccccc2Br)o1 5.6%
Cc1ccc(S(=O)(=O)NNC(=O)c2sccc2-n2cccc2)cc1 -2.5%
Cc1ccc(N=Cc2ccc(O)cc2O)cc1F 9.7%
CCN(CC)c1ccc(/C=N/N2CCN(Cc3cccc4ccccc34)CC2)c(O)c1 30.7%
CCOC(=O)C1(Cc2ccc(Cl)cc2)CCN(CCCn2cccn2)CC1 3.5%
Cc1cccc2cc(C3CC(c4cccs4)=NN3C(=O)CCC(=O)O)c(Cl)nc12 (centres undefined) 8.9%
COc1ccc2nc(NC(=O)Nc3ccccc3)sc2c1 15.5%
COc1ccc(S(=O)(=O)N2CCc3ccccc32)cc1NC(C)=O 1.8%
CCN(CC)C(=O)CSc1nc2ccccc2c(=O)n1OC 4.5%
NC(=O)Nn1c(CCC(=O)O)ccc1-c1ccc(Br)cc1 -6.3%
CN(C)c1ccc(C(=O)c2ccc(N(C)C)c(N)c2)cc1N 23.2%
O=C(O)CCn1c2c(c3ccccc31)CCCC2 8.9%
